Measurements reported in PubChem BioAssay (Tox21).
Results filed as inconclusive are left out. Activity calls are given as the source filed them. Calls follow the shape of the dose curve; as a rule, active = well fitted curve in the direction sought with a large enough effect in the repeat runs; inconclusive = weak or mixed curves; inactive = no such curve, though single readings can be large; an effect the other way counts as inactive or inconclusive.

Columns and labels:
[1] = qHTS RealTime-Glo MT Cell Viability Assay in HepG2 cells - 40 hour (AID 1224870); also: nearly all actives have a fitted effect of over 50% in size
Method in brief: (§1)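 HepG2 cells (600/well) mixed with RealTime-Glo MT reagent, settled 5 h at 37 C/5% CO2 before compound addition. Nonlytic NanoLuc luminescence from viable-cell prosubstrate reduction read repeatedly during 40 h treatment at 37 C.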

[2] = A CellTox Green Cytotoxicity Assay to monitor cytotoxicity in HEK293 cells - 40 hour (AID 1224871); also: nearly all actives have a fitted effect of over 45% in size
Method in brief: (§2)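 Tox21 screen in HEK293: membrane-impermeant cyanine dye fluoresces on binding dead-cell DNA; compound pinned 5 h post-seeding, plates held at 37 C, signal read repeatedly through 40 h.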

[3] = qHTS RealTime-Glo MT Cell Viability Assay in HepG2 cells - 8 hour (AID 1224873); also: nearly all actives have a fitted effect of over 55% in size
Method in brief: as §1

[4] = qHTS RealTime-Glo MT Cell Viability Assay in HEK293 cells - 40 hour (AID 1224874); conditions: RealTime-Glo luminescence; max response: stronger effect = lower value; also: nearly all actives have a fitted effect of over 50% in size
Method in brief: (§3)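 HEK293 + NanoLuc + prosubstrate, 600 cells/well; 5 h, 37 C/5% CO2; compound 23 nL in DMSO by pintool; 37 C; luminescence read at 0, 8, 16, 24, 32 and 40 h time points.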

[5] = A CellTox Green Cytotoxicity Assay to monitor cytotoxicity in HEK293 cells - 24 hour (AID 1224875); also: series mostly up to about 77 µM; nearly all actives have a fitted effect of over 45% in size
Method in brief: as §2

[6] = A CellTox Green Cytotoxicity Assay to monitor cytotoxicity in HepG2 cells - 16 hour (AID 1224876); also: nearly all actives have a fitted effect of over 45% in size
Method in brief: (§4)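 Measurements at 0, 8, 16, 24, 32 and 40 h of treatment captured CellTox Green fluorescence in HepG2 cells that had been co-plated with reagent and preincubated 5 h at 37 C/5% CO2.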

[7] = qHTS RealTime-Glo MT Cell Viability Assay in HepG2 cells - 32 hour (AID 1224877); also: nearly all actives have a fitted effect of over 55% in size
Method in brief: (§5)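 HepG2 suspension premixed with RealTime-Glo reagents is plated at 600 cells per well and left 5 h at 37 C/5% CO2. Compounds in DMSO then go in, and bioluminescence reflecting viable cell number is recorded over 40 h.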

[8] = A CellTox Green Cytotoxicity Assay to monitor cytotoxicity in HepG2 cells - 24 hour (AID 1224878); also: nearly all actives have a fitted effect of over 45% in size
Method in brief: as §4

[9] = qHTS RealTime-Glo MT Cell Viability Assay in HEK293 cells - 0 hour (AID 1224880)
Method in brief: as §3

[10] = A CellTox Green Cytotoxicity Assay to monitor cytotoxicity in HEK293 cells - 32 hour (AID 1224881); also: nearly all actives have a fitted effect of over 40% in size
Method in brief: as §2

[11] = A CellTox Green Cytotoxicity Assay to monitor cytotoxicity in HepG2 cells - 0 hour (AID 1224882); also: nearly all actives have a fitted effect of over 35% in size
Method in brief: as §4

[12] = A CellTox Green Cytotoxicity Assay to monitor cytotoxicity in HepG2 cells - 32 hour (AID 1224883); also: nearly all actives have a fitted effect of over 50% in size
Method in brief: as §4

[13] = A CellTox Green Cytotoxicity Assay to monitor cytotoxicity in HEK293 cells - 8 hour (AID 1224884); also: nearly all actives have a fitted effect of over 35% in size
Method in brief: as §2

[14] = qHTS RealTime-Glo MT Cell Viability Assay in HepG2 cells - 16 hour (AID 1224885); also: nearly all actives have a fitted effect of over 50% in size
Method in brief: as §5

[15] = qHTS RealTime-Glo MT Cell Viability Assay in HEK293 cells - 24 hour (AID 1224886)
Method in brief: (§6)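 Reads taken at 0, 8, 16, 24, 32 and 40 h from the same wells. HEK293 cells (600/well) carried RealTime-Glo reagents from seeding, with compound added after a 5 h settle at 37 C.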

[16] = qHTS RealTime-Glo MT Cell Viability Assay in HEK293 cells - 8 hour (AID 1224887)
Method in brief: as §3

[17] = A CellTox Green Cytotoxicity Assay to monitor cytotoxicity in HEK293 cells - 16 hour (AID 1224888); also: nearly all actives have a fitted effect of over 35% in size
Method in brief: as §2

[18] = qHTS RealTime-Glo MT Cell Viability Assay in HepG2 cells - 0 hour (AID 1224889); also: nearly all actives have a fitted effect of over 50% in size
Method in brief: as §5

[19] = A CellTox Green Cytotoxicity Assay to monitor cytotoxicity in HepG2 cells - 40 hour (AID 1224879); also: nearly all actives have a fitted effect of over 40% in size
Method in brief: as §4

[20] = qHTS RealTime-Glo MT Cell Viability Assay in HEK293 cells - 16 hour (AID 1224872)
Method in brief: as §6
% is scaled to controls: 0 for no effect and ±100 for the full control effect.

CC(C)=CCC1C(=O)N(c2ccccc2)N(c2ccccc2)C1=O
inactive: Potency [1] | Potency [2] | Potency [3] | max response [4] 4.23% | Potency [5] | Potency [6] | Potency [7] | Potency [8] | Potency [9] | Potency [10] | Potency [11] | Potency [12] | Potency [13] | Potency [14] | Potency [15] | Potency [16] | Potency [17] | Potency [18]

CC(=O)N/N=C/c1ccc([N+](=O)[O-])o1
inactive: Potency [1] | Potency [2] | Potency [3] | max response [4] 8% | Potency [5] | Potency [6] | Potency [7] | Potency [8] | Potency [9] | Potency [10] | Potency [11] | Potency [12] | Potency [13] | Potency [14] | Potency [16] | Potency [17] | Potency [18]

CCC(=O)C1CC(C(C)C)CC=C1C (stereo unspecified)
inactive: Potency [1] | Potency [2] | Potency [3] | max response [4] 9.7% | Potency [5] | Potency [7] | Potency [19] | Potency [9] | Potency [10] | Potency [11] | Potency [12] | Potency [13] | Potency [14] | Potency [15] | Potency [16] | Potency [17]

C/C=C\C/C=C/CCCCCCCCOC(C)=O
inactive: Potency [1] | Potency [20] | Potency [3] | max response [4] -25.6% | Potency [5] | Potency [6] | Potency [7] | Potency [19] | Potency [9] | Potency [10] | Potency [11] | Potency [12] | Potency [13] | Potency [14] | Potency [15] | Potency [17]

Oc1c(I)cc(I)c2cccnc12
inactive: Potency [1] | Potency [2] | Potency [3] | Potency [5] | Potency [6] | Potency [7] | Potency [19] | Potency [9] | Potency [11] | Potency [12] | Potency [13] | Potency [14] | Potency [16] | Potency [17]

CC(CC1c2ccccc2CCc2ccccc21)CN(C)C (stereo unspecified)
inactive: Potency [1] | Potency [2] | Potency [3] | Potency [5] | Potency [6] | Potency [7] | Potency [9] | Potency [10] | Potency [11] | Potency [13] | Potency [14] | Potency [15] | Potency [16] | Potency [17] | Potency [18]

CC[N+](CC)(CCNC(=O)C(=O)NCC[N+](CC)(CC)Cc1ccccc1Cl)Cc1ccccc1Cl
inactive: Potency [1] | Potency [2] | max response [4] 0.73% | Potency [5] | Potency [6] | Potency [7] | Potency [9] | Potency [10] | Potency [11] | Potency [12] | Potency [13] | Potency [14] | Potency [15] | Potency [16] | Potency [17]
